# Values joined by “and” are separate entries in the source; they are usually repeats but may differ in a detail not shown here. Equal entries are not always repeated. Results filed as inconclusive are left out. Active and inactive are the calls of the source.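 The calls were made as follows, unless noted: active = normalized viability below 100% at a tested concentration; inactive = the rest.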
# Key:
# [1] = viability loss in pontine glioma line – cell-based, SU-DIPG-XXV, MIPE5.0, CellTiter-Glo, qHTS, dose response (AID 1347065; cut-off not given, nearly all actives have AC50 up to about 26 µM;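 also: cells exposed to compound for 48 hours before ATP readout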); conditions: CellTiter-Glo ATP luminescence
# [2] = SU-DIPG-VI glioma cell viability, MIPE4.0 library, CellTiter-Glo luminescence, qHTS (AID 1347066; cut-off not given, nearly all actives have AC50 up to about 30 µM;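 also: cells exposed to compound for 48 hours before readout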); conditions: CellTiter-Glo ATP luminescence
# [3] = JHH-DIPG-1 glioma cell viability, MIPE5.0 library, CellTiter-Glo luminescence, qHTS (AID 1347067; cut-off not given, nearly all actives have AC50 up to about 26 µM;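 also: cells exposed to compound for 48 hours before readout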); conditions: JHH-DIPG-1 glioma viability, CellTiter-Glo ATP luminescence
# [4] = SU-DIPG-XXV glioma cell viability, MIPE5.0 library, qHTS (AID 1347068; cut-off not given, nearly all actives have IC50 up to about 30 µM;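 also: cells exposed to compound for 48 hours before viability readout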)
# [5] = sensitizers of A549 cells to miR-34 induction, primary screen, imaging, A549 dox-inducible miR-34, nuclei and caspase counts (AID 1347080;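 active = compounds whose cell count with miR-34 switched on is under 0.7 times the count with it off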); conditions: A549 miR-34 inducible, Hoechst nuclei count, 48 h
# [6] = survival rescue of mitochondrial mutant cells in low glucose, primary screen, MELAS cybrids, Rieske KO mouse fibroblasts, CellTiter-Glo (AID 1508586;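 active = mean z-score across replicates of 1.96 or higher in either the MELAS or the Rieske mutant cell line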;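 also: z relative to plate mean and SD of compound and empty wells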)
# [7] = molecular target: NAD(+) hydrolase SARM1 (Homo sapiens) (UniProt Q6SZW1); experiment: SARM1 TIR NADase inhibitors, cell lysate, NAD-Glo luminescence (AID 1508614;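 active = compound whose remaining NAD level is above about 45 nM, limit read from the data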;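 also: higher remaining NAD means stronger inhibition of SARM1 NADase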); conditions: SAM-TIR HEK293T lysate NADase, at 1 µM, stronger effect = higher value
# Chain of NAD(+) hydrolase SARM1 (Homo sapiens) (Q6SZW1 whole entry, looked up, the tested form may be a part): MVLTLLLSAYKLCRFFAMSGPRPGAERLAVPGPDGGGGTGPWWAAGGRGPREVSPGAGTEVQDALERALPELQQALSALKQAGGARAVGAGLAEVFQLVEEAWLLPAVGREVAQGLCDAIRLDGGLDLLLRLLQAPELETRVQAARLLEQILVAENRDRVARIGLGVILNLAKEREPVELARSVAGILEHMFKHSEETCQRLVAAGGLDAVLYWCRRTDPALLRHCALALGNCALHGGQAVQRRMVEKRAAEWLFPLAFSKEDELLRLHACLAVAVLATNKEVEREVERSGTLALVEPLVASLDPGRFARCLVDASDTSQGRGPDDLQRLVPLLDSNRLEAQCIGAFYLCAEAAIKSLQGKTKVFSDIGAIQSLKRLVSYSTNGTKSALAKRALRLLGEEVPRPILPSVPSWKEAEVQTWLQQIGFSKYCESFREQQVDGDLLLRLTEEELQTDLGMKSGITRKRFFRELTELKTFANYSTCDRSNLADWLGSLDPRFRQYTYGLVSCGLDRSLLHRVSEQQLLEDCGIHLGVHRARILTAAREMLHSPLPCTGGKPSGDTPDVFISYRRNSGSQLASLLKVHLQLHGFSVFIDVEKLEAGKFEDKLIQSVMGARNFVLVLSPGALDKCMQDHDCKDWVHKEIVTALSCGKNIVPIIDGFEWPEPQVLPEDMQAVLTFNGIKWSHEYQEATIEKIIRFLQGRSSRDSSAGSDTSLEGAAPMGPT
# [8] = molecular target: Mitogen-activated protein kinase 7 (Homo sapiens) (UniProt Q13164); experiment: ERK5 transactivation activators in reporter cells, primary screen, cell-based, HTS (AID 1508626;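 active = luciferase signal above three times the same-plate solvent-only control wells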;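 also: luciferase driven by Gal4-ERK5 fusion binding five Gal4 sites before minimal TATA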); conditions: HeLa Gal4-ERK5 transactivation, 18 h, at 5 µM, stronger effect = higher value
# Chain of Mitogen-activated protein kinase 7 (Homo sapiens) (Q13164 whole entry, looked up, the tested form may be a part): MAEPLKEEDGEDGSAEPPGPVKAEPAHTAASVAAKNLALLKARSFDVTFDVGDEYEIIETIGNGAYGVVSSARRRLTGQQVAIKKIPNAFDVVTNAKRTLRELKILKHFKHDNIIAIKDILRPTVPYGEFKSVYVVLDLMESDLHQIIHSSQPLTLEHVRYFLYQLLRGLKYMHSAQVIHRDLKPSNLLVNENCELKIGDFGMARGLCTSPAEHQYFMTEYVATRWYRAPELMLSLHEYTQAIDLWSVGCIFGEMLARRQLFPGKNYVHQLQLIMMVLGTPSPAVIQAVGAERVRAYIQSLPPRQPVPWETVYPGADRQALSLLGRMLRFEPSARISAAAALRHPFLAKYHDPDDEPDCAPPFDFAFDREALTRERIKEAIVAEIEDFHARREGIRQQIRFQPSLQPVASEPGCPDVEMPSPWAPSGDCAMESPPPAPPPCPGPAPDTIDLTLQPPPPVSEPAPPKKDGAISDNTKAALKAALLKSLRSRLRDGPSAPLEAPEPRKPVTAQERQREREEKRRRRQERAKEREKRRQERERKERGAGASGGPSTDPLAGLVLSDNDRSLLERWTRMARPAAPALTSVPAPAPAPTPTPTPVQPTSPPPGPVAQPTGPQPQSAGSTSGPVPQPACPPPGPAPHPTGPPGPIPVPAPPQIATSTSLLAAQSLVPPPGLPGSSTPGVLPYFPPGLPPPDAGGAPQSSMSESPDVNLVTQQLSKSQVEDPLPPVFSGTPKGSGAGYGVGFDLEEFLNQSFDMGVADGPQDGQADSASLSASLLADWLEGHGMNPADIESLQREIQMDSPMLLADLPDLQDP
# [9] = LFS_MB_P medulloblastoma growth inhibition, cell-based, chromothripsis tumors, cisplatin or BGB combos (AID 1671449; in the data active = inhibition above about 80%;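 also: cells exposed for 96 hours; 0% = vehicle DMSO and 100% = killing by high DMSO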); conditions: LFS_MB_P medulloblastoma cells
# [10] = HDN33 neuroblastoma growth inhibition, cell-based, chromothripsis tumors, cisplatin or BGB combos (AID 1671450; in the data active = inhibition above about 80%;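 also: cells exposed to compound for four days; 0% = vehicle DMSO and 100% = cell killing by high DMSO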); conditions: HDN33 neuroblastoma cells, stronger effect = higher value
# [11] = ICB984 medulloblastoma cell growth inhibition, synergistic combos for chromothripsis tumors, cisplatin or BGB combos (AID 1671451; call rule not given here;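 also: cells exposed for 96 hours before readout; 0% = vehicle DMSO and 100% = killing by high DMSO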); conditions: ICB984 medulloblastoma cells, drug combinations, stronger effect = higher value
# [12] = LFS_MB_1R medulloblastoma cell growth inhibition, synergistic combos for chromothripsis tumors, cisplatin or BGB combos (AID 1671452; in the data active = inhibition above about 80%;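 also: cells exposed for 96 hours before readout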); conditions: LFS_MB_1R medulloblastoma cells, stronger effect = higher value
# [13] = HTB85 osteosarcoma cell growth inhibition, synergistic combos for chromothripsis tumors, BGB or cisplatin IC20 combos (AID 1671453; in the data active = inhibition above about 80%;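 also: cells exposed for 96 hours before readout; 0% = vehicle DMSO and 100% = high DMSO killing control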); conditions: HTB85 osteosarcoma cells, drug combinations, stronger effect = higher value
# [14] = CRL2098 osteosarcoma cell growth inhibition, synergistic combos for chromothripsis tumors, BGB or cisplatin IC20 combos (AID 1671454; in the data active = inhibition above about 80%;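 also: cells exposed for 96 h before readout; 0% = vehicle DMSO and 100% = killing by high DMSO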); conditions: CRL2098 osteosarcoma cells, drug combinations, stronger effect = higher value
# [15] = HD-MB03 medulloblastoma cell growth inhibition, synergistic combos for chromothripsis tumors, BGB or cisplatin IC20 combos (AID 1671455; in the data active = inhibition above about 83%;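 also: 0% = vehicle DMSO and 100% = high DMSO as cytotoxic control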); conditions: HD-MB03 medulloblastoma cells, stronger effect = higher value
# [16] = modifiers of HSF1 nuclear foci, imaging, Selleck Cancer Library (AID 1347162; in the data active = plate-normalised HSF1 focus index below about 0.46); conditions: human cells, at 10 µM; SSMD: measured here: HSF1 foci SSMD mean; cell count: measured here: cell number; plate-normalised HSF1 focus index: stronger effect = lower value
# [17] = ovarian cancer cell viability with rucaparib, profiling panel, oncology-focused library, rucaparib conditional (AID 1508598); conditions: patient-derived ovarian cancer cells, CellTiter-Glo viability, 144 h, stronger effect = lower value
# [18] = stronger effect = lower value, cell number ratio, induced over uninduced
# [19] = measured here: relative caspase fold change +Dox/-Dox
# [20] = measured here: total cells with miR-34 induction, stronger effect = lower value
# [21] = measured here: total cells without miR-34 induction
# [22] = MELAS cybrid survival, CellTiter-Glo 48 h, stronger effect = higher value
# [23] = Rieske KO mouse fibroblast survival, CellTiter-Glo 72 h
# [24] = measured here: combination with BGB IC40, at 0.05 µM
compound,measurement,setting,value
CN(C)c1ccc(C(=C2C=CC(=[N+](C)C)C=C2)c2ccc(N(C)C)cc2)cc1,AC50,[1],0.833 µM (active)
same,AC50,[2],0.372 µM (active)
same,AC50,[3],1.86 µM (active)
same,IC50,[4],2.63 µM (active)
same,fold change,[5]; [18],0.999 (inactive) and 0.737 (inactive)
same,fold change,[5]; [19],0.9 and 1.26
same,cell count,[5]; [20],1530 and 788
same,cell count,[5]; [21],1530 and 1070
same,z-score,[6]; [22],3.09 (active)
same,z-score,[6]; [23],-2.82
same,remaining NAD,[7],10 nM (inactive)
same,luciferase signal,[8],104 AU (inactive)
same,inhibition,"[9]; at 0.5 µM, stronger effect = higher value",-1.03% (inactive)
same,inhibition,"[9]; measured here: combination with BGB IC20, at 0.005 µM",-15.3%
same,inhibition,"[9]; measured here: combination with BGB IC40, at 0.005 µM",-20.2%
same,inhibition,[9]; [24],-19.9%
same,inhibition,"[9]; measured here: combination with cisplatin, at 0.5 µM, stronger effect = higher value",-17.8%
same,inhibition,"[9]; measured here: combination with cisplatin, at 5 µM, stronger effect = higher value",112%
same,inhibition,"[10]; BGB combo, at 5 µM",99.3%
same,inhibition,[10]; at 0.5 µM,99.6% (active)
same,inhibition,"[10]; cisplatin combo, at 5 µM",99.6%
same,inhibition,"[10]; measured here: with BGB IC20 combination, at 0.5 µM",99.7%
same,inhibition,"[10]; measured here: with cisplatin IC20 combination, at 0.5 µM",99.6%
same,inhibition,"[10]; single agent, at 5 µM",99.7%
same,inhibition,"[11]; BGB IC20 combo, at 0.005 µM",79.3%
same,inhibition,"[11]; BGB IC40 combo, at 0.005 µM",87.3%
same,inhibition,"[11]; BGB IC40 combo, at 0.05 µM",98.5%
same,inhibition,[11]; at 0.5 µM,-35.3% (inactive)
same,inhibition,"[11]; cisplatin combo, at 0.05 µM",98.5%
same,inhibition,"[11]; cisplatin combo, at 0.5 µM",-53%
same,inhibition,"[11]; cisplatin combo, at 5 µM",-16%
same,inhibition,"[11]; measured here: 5 uM single agent, at 5 µM",6.83%
same,inhibition,[12]; at 0.5 µM,80.9% (active)
same,inhibition,[12]; [24],-11%
same,inhibition,"[12]; measured here: combination with cisplatin, at 0.5 µM",82.3%
same,inhibition,"[12]; measured here: combination with cisplatin, at 5 µM",104%
same,inhibition,[13]; at 0.5 µM,88.8% (active)
same,inhibition,"[13]; measured here: with BGB IC20, at 0.5 µM",84.9%
same,inhibition,"[13]; measured here: with BGB IC20, at 5 µM",94%
same,inhibition,"[13]; measured here: with cisplatin IC20, at 0.5 µM",92.7%
same,inhibition,"[13]; measured here: with cisplatin IC20, at 5 µM",97.1%
same,inhibition,"[13]; single agent, at 5 µM",96.8%
same,inhibition,[14]; at 0.5 µM,75.8% (inactive)
same,inhibition,"[14]; measured here: combination with BGB at IC20, at 0.5 µM",79.9%
same,inhibition,"[14]; measured here: combination with cisplatin at IC20, at 0.5 µM",70.6%
same,inhibition,[15]; at 0.5 µM,59.5% (inactive)
same,inhibition,"[15]; measured here: combo with BGB at IC20, at 0.5 µM",60.7%
same,inhibition,"[15]; measured here: combo with cisplatin at IC20, at 0.5 µM",47%
COc1cc2c(Nc3ccc(Br)cc3F)ncnc2cc1OCC1CCN(C)CC1,AC50,[1],14.8 µM (active)
same,AC50,[2],20.9 µM (active)
same,AC50,[3],20.9 µM (active)
same,IC50,[4],26.3 µM (active)
same,fold change,[5]; [18],0.896 (inactive)
same,fold change,[5]; [19],1.03
same,cell count,[5]; [20],1750
same,cell count,[5]; [21],1950
same,SSMD,[16],-3.85
same,cell count,[16],4710
same,plate-normalised HSF1 focus index,[16],0.799 (inactive)
same,z-score,[6]; [22],-0.0745 (inactive)
same,z-score,[6]; [23],-0.742
same,viability,"[17]; at 0.000305 µM, OCI-C5x cells, with rucaparib 10 µM, 100% = cells with rucaparib alone",108% (inactive)
same,viability,"[17]; at 0.000305 µM, OCI-C5x cells, without rucaparib",109% (inactive)
same,viability,"[17]; at 0.000305 µM, OCI-P5x cells, with rucaparib 20 µM, 100% = cells with rucaparib alone",82.1% (active)
same,viability,"[17]; at 0.000305 µM, OCI-P5x cells, without rucaparib",95.9% (active)
same,viability,"[17]; at 0.00122 µM, OCI-C5x cells, with rucaparib 10 µM, 100% = cells with rucaparib alone",103% (inactive)
same,viability,"[17]; at 0.00122 µM, OCI-C5x cells, without rucaparib",106% (inactive)
same,viability,"[17]; at 0.00122 µM, OCI-P5x cells, with rucaparib 20 µM, 100% = cells with rucaparib alone",92.5% (active)
same,viability,"[17]; at 0.00122 µM, OCI-P5x cells, without rucaparib",100% (inactive)
same,viability,"[17]; at 0.00488 µM, OCI-C5x cells, with rucaparib 10 µM, 100% = cells with rucaparib alone",122% (inactive)
same,viability,"[17]; at 0.00488 µM, OCI-C5x cells, without rucaparib",111% (inactive)
same,viability,"[17]; at 0.00488 µM, OCI-P5x cells, with rucaparib 20 µM, 100% = cells with rucaparib alone",87.8% (active)
same,viability,"[17]; at 0.00488 µM, OCI-P5x cells, without rucaparib",104% (inactive)
same,viability,"[17]; at 0.0195 µM, OCI-C5x cells, with rucaparib 10 µM, 100% = cells with rucaparib alone",110% (inactive)
same,viability,"[17]; at 0.0195 µM, OCI-C5x cells, without rucaparib",118% (inactive)
same,viability,"[17]; at 0.0195 µM, OCI-P5x cells, with rucaparib 20 µM, 100% = cells with rucaparib alone",90.3% (active)
same,viability,"[17]; at 0.0195 µM, OCI-P5x cells, without rucaparib",112% (inactive)
same,viability,"[17]; at 0.0781 µM, OCI-C5x cells, with rucaparib 10 µM, 100% = cells with rucaparib alone",111% (inactive)
same,viability,"[17]; at 0.0781 µM, OCI-C5x cells, without rucaparib",118% (inactive)
same,viability,"[17]; at 0.0781 µM, OCI-P5x cells, with rucaparib 20 µM, 100% = cells with rucaparib alone",88% (active)
same,viability,"[17]; at 0.0781 µM, OCI-P5x cells, without rucaparib",101% (inactive)
same,viability,"[17]; at 0.313 µM, OCI-C5x cells, with rucaparib 10 µM, 100% = cells with rucaparib alone",112% (inactive)
same,viability,"[17]; at 0.313 µM, OCI-C5x cells, without rucaparib",113% (inactive)
same,viability,"[17]; at 0.313 µM, OCI-P5x cells, with rucaparib 20 µM, 100% = cells with rucaparib alone",83.3% (active)
same,viability,"[17]; at 0.313 µM, OCI-P5x cells, without rucaparib",103% (inactive)
same,viability,"[17]; at 1.25 µM, OCI-C5x cells, with rucaparib 10 µM, 100% = cells with rucaparib alone",111% (inactive)
same,viability,"[17]; at 1.25 µM, OCI-C5x cells, without rucaparib",116% (inactive)
same,viability,"[17]; at 1.25 µM, OCI-P5x cells, with rucaparib 20 µM, 100% = cells with rucaparib alone",78.7% (active)
same,viability,"[17]; at 1.25 µM, OCI-P5x cells, without rucaparib",102% (inactive)
same,viability,"[17]; at 5 µM, OCI-C5x cells, with rucaparib 10 µM, 100% = cells with rucaparib alone",55.4% (active)
same,viability,"[17]; at 5 µM, OCI-C5x cells, without rucaparib",51.8% (active)
same,viability,"[17]; at 5 µM, OCI-P5x cells, with rucaparib 20 µM, 100% = cells with rucaparib alone",43.9% (active)
same,viability,"[17]; at 5 µM, OCI-P5x cells, without rucaparib",78.9% (active)
